# TMEM16A act: activates or potentiates the mouse TMEM16A chloride channel | 340,000 compounds, 0.3% hits | Q8BHY3 | HEK293 TMEM16A/YFP-H148Q/I152L, iodide quench fluorescence; stronger effect = lower value | B-score at 10 µM;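 active means fluorescence-ratio B-score plate-corrected deviation score at least 3 library SD below zero, with starting fluorescence score within 5 deviations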;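 further: channel opened by trigger with iodide after compound preincubation; score built on the fluorescence ratio of max minus min over baseline; more negative score means more quench and so TMEM16A activation or potentiation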
# IDE inh: inhibitors of human insulin-degrading enzyme in cells. inhibition, % at 5.59 µM. AID 434962. P14735. 320,000 compounds, 0.41% hits. HEK cells, FAbetaB cleavage, fluorescence polarization;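 active means percent inhibition above the average of all tested compounds plus 3 SD, set per screening campaign, cut at about 16% in these data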;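 further: IDE supplied by intact live HEK cells; FP after avidin binding of uncleaved biotin substrate so inhibition keeps polarization high; 0% = DMSO wells and 100% = 60 µM reference IDE inhibitor Ii1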
# Target sequence (P14735 whole entry, looked up): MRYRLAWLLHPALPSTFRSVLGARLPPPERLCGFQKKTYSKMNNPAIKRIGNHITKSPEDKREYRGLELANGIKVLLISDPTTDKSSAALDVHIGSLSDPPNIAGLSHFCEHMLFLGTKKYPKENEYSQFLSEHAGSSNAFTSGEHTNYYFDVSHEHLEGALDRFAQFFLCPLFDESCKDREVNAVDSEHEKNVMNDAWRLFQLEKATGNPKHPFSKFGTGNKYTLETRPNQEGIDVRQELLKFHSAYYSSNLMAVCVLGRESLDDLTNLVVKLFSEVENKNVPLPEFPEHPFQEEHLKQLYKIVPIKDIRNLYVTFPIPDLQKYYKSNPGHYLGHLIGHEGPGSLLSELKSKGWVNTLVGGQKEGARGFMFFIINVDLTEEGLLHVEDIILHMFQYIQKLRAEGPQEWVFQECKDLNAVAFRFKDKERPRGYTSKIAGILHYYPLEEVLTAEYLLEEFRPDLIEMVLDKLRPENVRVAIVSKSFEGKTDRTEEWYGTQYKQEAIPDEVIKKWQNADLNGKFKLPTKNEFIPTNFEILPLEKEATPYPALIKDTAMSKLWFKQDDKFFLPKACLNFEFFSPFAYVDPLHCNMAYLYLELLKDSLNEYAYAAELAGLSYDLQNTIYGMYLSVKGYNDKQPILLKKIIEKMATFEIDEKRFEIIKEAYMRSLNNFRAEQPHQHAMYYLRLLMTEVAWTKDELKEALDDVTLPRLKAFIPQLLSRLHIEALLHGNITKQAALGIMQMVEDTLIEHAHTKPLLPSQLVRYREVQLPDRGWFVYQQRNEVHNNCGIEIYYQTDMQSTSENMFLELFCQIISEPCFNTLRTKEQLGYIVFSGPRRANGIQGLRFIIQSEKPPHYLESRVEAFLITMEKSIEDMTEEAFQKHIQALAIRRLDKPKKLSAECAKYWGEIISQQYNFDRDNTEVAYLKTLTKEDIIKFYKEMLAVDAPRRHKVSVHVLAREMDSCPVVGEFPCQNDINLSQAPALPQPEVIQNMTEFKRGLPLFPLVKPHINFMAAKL
# CHT allo act: allosterically activates the human high affinity choline transporter. AID 488977. Q9GZV3. CHT-expressing cells, membrane potential dye, choline EC20; stronger effect = higher value; LV-AA mutant CHT in HEK293 cells. 310,000 compounds, 0.49% hits. B-score at 10 µM;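 active means initial fluorescence not abnormally high and integrated response B-score, plate-corrected, over 3 SD above library mean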
# IDE act: boosts human insulin-degrading enzyme activity in HEK cells. activation, % at 5.96 µM. AID 493087. FAbeta-B cleavage, fluorescence polarization; 0% vehicle, 100% cell-free pure enzyme wells. 340,000 compounds, 0.073% hits. P14735;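 active means activation above the mean of all tested compounds plus 3 SD, set per screening campaign, cut at about 17% in these data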
# TMEM16A inh: inhibitors of mouse TMEM16A calcium-activated chloride channel. HEK293 TMEM16A/YFP iodide influx fluorescence, ionomycin. normalized B-score (activity score, 25-100; higher = stronger inhibition) at 10 µM. 310,000 compounds, 1.2% hits. AID 588511. Q8BHY3;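 active means ratio plate-corrected score three or more library SD toward inhibition, starting fluorescence score within five deviations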;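 further: score derived from kinetic fluorescence span divided by baseline fluorescence per well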
# CHT block: inhibits the human high affinity choline transporter | Q9GZV3 | CHT-expressing cells, membrane potential dye, choline response; stronger effect = lower value | B-score at 10 µM | 310,000 compounds, 0.86% hits | AID 488975;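 active means B-score over 3 SD under the library average, and starting fluorescence ratio not unusually high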;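 further: choline stimulus applied at its EC90 after an EC20 pre-addition; B-score computed on integrated fluorescence ratio after choline addition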
# CHT act confirm: confirmation of human choline transporter (CHT) activators | CHT-expressing cells, membrane potential dye fluorescence (FDSS); % of choline EC20–EC90 response window; HEK293 expressing CHT LV-AA mutant; choline added at its EC20 | AID 504833 | activation, % at 10 µM | 2,500 compounds, 91% hits | shares compounds with CHT allo act;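 active means primary screen active, with duplicate mean activation above negative control mean plus 3 SD, cut at about 11% in these data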
# HEK293 MP dye: CHT activator counter-screen hit in parental HEK293 cells; ratio readout change at 10 µM, hits read low; 2,500 compounds, 62% hits; AID 623908; membrane potential dye fluorescence (FDSS); measured after EC20 choline addition; shares compounds with CHT allo act;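 active means duplicate-averaged ratio beyond 3 SD from buffer wells, up or down, though filed actives are nearly all decreases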
# Active calls of the source: *; i = inactive; . = not tested or not shown. Rows were chosen to be rich in hits. Some 2.7% of all compounds tested hit in one or more screens of this group.
SMILES,TMEM16A act,IDE inh,CHT allo act,IDE act,TMEM16A inh,CHT block,CHT act confirm,HEK293 MP dye
O=C(COC(=O)c1ccccc1OCc1ccccc1Cl)NCC1CCCO1 (centres undefined),i,2.3,.,-2.8,.,.,.,.
O=C(c1cccc(C(F)(F)F)c1)C1CCCN(Cc2cccn2-c2ncccn2)C1 (centres undefined),i,-2.2,9.23*,-1.9,i,i,24.9*,i
COc1cc(SC)ccc1C(=O)OCC(=O)N1CC(=O)Nc2ccccc21,i,-0.3,.,0.8,.,.,.,.
COc1ccc(C)cc1Nc1n[n+](-c2ccccc2)c(-c2ccc(SC)cc2)s1,i,3.0,7.82*,6.1,i,i,46.5*,i
Cc1cc[n+]2cc(-c3cccc([N+](=O)[O-])c3)c(-c3cccc([N+](=O)[O-])c3)cc2c1,i,-0.8,7*,3.5,i,i,65.0*,-84.5*
N#Cc1c(N)oc(-c2ccco2)c1-c1ccco1,i,-0.2,8.2*,0.0,i,i,10.3*,i
Cc1ccc(Cn2c(SCCN3CCCCC3)nc3c2c(=O)[nH]c(=O)n3C)cc1,i,8.8,6.46*,5.5,i,i,52.8*,-50.2*
C#CCOCCOCCOCCNc1nc(N2CCN(C(=O)CCCCCCCCCCNC(=O)[C@H](CCCCN)n3cc(C)nn3)CC2)nc(N2CCN(C(=O)CCCCCCCCCCNC(=O)[C@@H]([C@H](C)O)n3cc(C)nn3)CC2)n1,i,5.9,i,21.5*,i,i,1.6,-39.9*
C/C(=N\NC(=O)c1nn(C)cc1Br)c1ccncc1,i,4.2,7.26*,-4.6,i,i,16.6*,-36.8*
CN(C)S(=O)(=O)c1ccc(C(=O)NCC2(N3CCCCC3)CCCCC2)cc1,i,0.3,i,-0.5,i,i,.,.
C#CCOCCOCCOCCNc1nc(N2CCN(C(=O)CCCCCCCCCCNC(=O)[C@@H](CCSC)n3cc(CCO)nn3)CC2)nc(N2CCN(C(=O)CCCCCCCCCCNC(=O)[C@H](CCC(=O)O)n3cc(CCCCCN)nn3)CC2)n1,i,9.4,i,4.2,i,i,.,.
CC1CCN(S(=O)(=O)c2ccc(NC(=O)CCNC(=O)c3ccc(Cl)cc3)cc2)CC1,i,.,.,2.0,.,.,.,.
CC1(C)CC(=O)C=C(Nc2ccc(Cl)cc2)C1,i,9.7,i,-6.5,i,i,.,.
Cc1cccc(NC(=O)CCS(=O)(=O)c2cc3c(cc2Cl)NC(=O)CO3)c1,i,1.9,i,-2.7,i,i,.,.
COc1ccc(-c2cc(C(=O)NNC(=O)c3csc(N4CCOCC4)n3)c3ccccc3n2)cc1OC,i,-0.1,7.29*,0.9,i,i,10.6*,i
CN(C)c1ccc(-c2n(C)c3ccccc3[n+]2C)cc1,i,2.6,8.29*,0.0,i,i,63.7*,-50.6*
O=c1c2[nH]c3ccccc3c2ncn1CCCn1ccnc1,i,3.3,i,-3.5,i,i,.,.
COc1ccc(S(=O)(=O)N2c3ccc(F)cc3CCC2C)cc1 (centres undefined),i,3.8,i,-5.6,i,i,43.9*,i
CCN(CC)CCN(Cc1cc2ccc(C)c(C)c2[nH]c1=O)C(=S)NCc1ccco1,i,0.1,i,-1.5,i,i,16.3*,-24.9*
O=C(CCCN1C(=O)/C(=C/c2ccc(F)cc2)SC1=S)NC1CCS(=O)(=O)C1 (centres undefined),i,3.9,i,2.1,i,i,.,.
CCOC(=O)C1=CN(Cc2cccc(-c3ccc4c(c3)OCO4)c2)S(=O)(=O)N(C)C1C (centres undefined),i,.,.,4.3,.,.,.,.
C#CCN1C(=O)S/C(=C/c2cc(C)n(CC)c2C)C1=O,i,0.6,i,-1.5,i,i,.,.
CC[n+]1c(C)n(-c2ccccc2)c2ccc(C(=O)OC)cc21,i,0.9,7.54*,4.7,i,i,32.1*,-29*
COC(=O)C1=C(C)N(Cc2ccccc2)C(=NCc2ccccc2)N[C@H]1c1cccc(F)c1,i,3.0,16.1*,4.2,i,i,39.6*,i
CC[n+]1c(C)sc2cc(OC)ccc21,i,15.8,i,-3.4,i,i,29.1*,-61.6*
SMILES,TMEM16A act,IDE inh,CHT allo act,IDE act,TMEM16A inh,CHT block,CHT act confirm,HEK293 MP dye
C=CCn1c(SCCN2CCCCC2)nc2c1c(=O)[nH]c(=O)n2C,i,2.4,10.1*,7.4,i,i,63.5*,-62.8*
c1cc(-c2nnc(-c3ccncc3)o2)ccn1,i,-1.3,8.74*,2.3,i,i,76.9*,-59.5*
CC(C)(C)S(=O)(=O)N1Cc2ccc(CO)cc2[C@@H]1CCO,.,.,.,3.5,.,.,.,.
CCOc1ccc(N/C(SCc2cccc([N+](=O)[O-])c2)=C(/C#N)C(N)=O)cc1,i,-0.3,i,2.0,i,i,.,.
COc1ccc(Cn2c(-c3ccc(C)cc3)c[n+]3ccccc23)cc1,i,6.2,10.9*,5.5,i,i,61.9*,-50.9*
CN(CC(=O)Nc1ccccc1C(F)(F)F)C(=O)C1=COCCO1,i,3.0,i,-1.9,i,i,.,.
CCc1ccc(Nc2n[n+](-c3ccccc3)c(-c3ccc(SC)cc3)s2)cc1,i,-2.5,10.9*,-3.2,i,i,26.2*,i
CCOC(=O)c1cc2c(=O)n3ccccc3nc2n(CC2CCCO2)c1=NC(=O)/C=C/c1ccccc1 (centres undefined),i,4.8,i,0.9,i,i,14.8*,i
COCCNc1nnc(SCC(=O)Nc2nnc(-c3ccccc3)o2)s1,i,2.2,6.6*,0.1,i,i,4.5,i
Cn1c(N2CCN(c3ccccn3)CC2)nc2c1c(=O)n(Cc1ccccc1Cl)c(=O)n2C,i,0.2,i,5.8,i,i,.,.
CN(c1ccccc1)S(=O)(=O)c1cccc(C(=O)NCC(=O)Nc2ccc(F)c(F)c2F)c1,i,-1.6,.,-0.6,.,.,.,.
CCc1ccc(Nc2n[n+](-c3ccccc3)c(-c3ccc(C(=O)O)cc3)s2)cc1,i,-0.5,i,3.6,i,i,.,.
CCN1C(=NCc2ccccc2)N[C@@H](c2ccccc2)[C@H](C(=O)OC)[C@H]1C,i,3.4,6.93*,-3.2,i,i,12.1*,i
CC(NC(=O)c1cc(=O)[nH]c2ccccc12)c1ccccc1 (centres undefined),i,0.3,i,0.5,i,i,.,.
CCOC(=O)c1cc2c(=O)n3ccccc3nc2n(Cc2ccco2)c1=NC(=O)c1ccc(OC)cc1OC,i,2.5,i,-4.8,i,i,20.9*,-25.5*
Cc1cccc(NC(=O)NNC(=O)c2cc3occc3[nH]2)c1C,i,0.7,i,4.8,i,i,.,.
Cn1nnc2c[n+](CC(=O)c3ccc4ccccc4c3)cc(Br)c21,i,8.2,10.4*,-13.6,i,i,58.4*,-93.6*
